From PubChem BioAssay come the findings set out here.

The source made the active and inactive calls. Unless noted, the rule behind the calls is not given here.

Test [1] can be described thus: Plasmodium falciparum growth inhibition, primary screen, strain 3D7, DAPI fluorescence, 100 nL (AID 1184).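 Note: parasites grown inside human red blood cells in medium with human serum.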 As to conditions: P. falciparum 3D7 growth, 3 d, higher = more signal.
The target in test [2] is Homeobox protein Hox-A13 (Mus musculus) (UniProt Q62424). Put plainly: inhibitors of HoxA13-DNA binding, primary screen, biochemical, fluorescence polarization, labeled oligonucleotide (AID 1185). As to conditions: 15 min, higher = more signal, called active from +8 up or from −8 down. On the technique in general: Polarisation of emitted light reports the rotation of a fluorescent probe.

Test [3] can be described thus: inhibitors of hydroxyurea-induced Chk1 phosphorylation, primary screen, imaging, HeLa, phospho-Chk1 antibody, percent positive cells (AID 1186). The following applies: hydroxyurea-induced phospho-Chk1 immunofluorescence imaging, higher = more signal.
Test [4] is described as follows: inhibitors of hydroxyurea-induced Chk1 phosphorylation, primary screen, imaging, HeLa, phospho-Chk1 nuclear intensity (AID 1187). Note: test concentration not given here. As to conditions: hydroxyurea-induced phospho-Chk1 immunofluorescence imaging, higher = more signal.

Sequence of Homeobox protein Hox-A13 (Mus musculus) (Q62424 whole entry, looked up): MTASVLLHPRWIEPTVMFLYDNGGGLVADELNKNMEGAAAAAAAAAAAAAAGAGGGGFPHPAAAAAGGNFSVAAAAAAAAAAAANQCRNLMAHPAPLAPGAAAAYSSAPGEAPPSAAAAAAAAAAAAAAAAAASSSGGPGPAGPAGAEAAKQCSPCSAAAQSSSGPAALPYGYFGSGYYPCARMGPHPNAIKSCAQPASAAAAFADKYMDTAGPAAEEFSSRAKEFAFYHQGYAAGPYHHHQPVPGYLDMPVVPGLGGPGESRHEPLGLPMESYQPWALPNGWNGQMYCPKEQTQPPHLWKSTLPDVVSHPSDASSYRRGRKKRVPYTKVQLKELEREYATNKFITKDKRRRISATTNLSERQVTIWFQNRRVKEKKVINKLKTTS

For `C[C@@H](OCc1ccccc1)C1NC(=O)[C@@]23C(=O)N[C@@H](Cc4ccccc4)C2[C@H](C)[C@@]2(C)O[C@H]2C3/C=C/C/C=C\CNC(=O)[C@@H]2CCCN2C1=O` (stereo not given in full), the z-score was -2.58 in test [1], -7.05 (inactive) in test [2], 0.0938 (inactive) in test [3] and 0.427 (inactive) in test [4].
Taken in the same sequence, the figures for `C=CCNC(=O)[C@@H]1[C@H]2C(=O)O[C@H](c3ccccc3)[C@H](c3ccccc3)N2[C@H](c2ccc(O)cc2)[C@@]12C(=O)Nc1ccccc12` were -1.73, -3.58 (inactive), 0.21 (inactive) and 0.399 (inactive).
Taken in the same sequence, the figures for `CCN(CC)c1ccc(N2CC=CC34O[C@@H]5C=CCOC(=O)[C@@H]5[C@H]3C(=O)N(C(CO)C(C)C)[C@@H]4C2=O)cc1` (stereo not given in full) were -0.45, -3.03 (inactive), -0.623 (inactive) and 0.286 (inactive).
Taken in the same sequence, the figures for `C=CCC(OC(C)=O)[C@@H]1[C@@H](N(Cc2ccc(-c3cccc(C(F)(F)F)c3)o2)C(=O)c2ccc(-c3ccccc3)cc2)c2cc(OCCCO)ccc2N1C(=O)Cc1ccc(OC)cc1` (stereo not given in full) were -0.809, -0.497 (inactive), -0.138 (inactive) and -0.0148 (inactive).
`O=C(NO)[C@]1(Cc2ccccc2)N=C(c2ccc(OCCCO)cc2)O[C@@H]1c1ccccc1`: the z-score in test [1] is -1.26; in test [2] it was -5.15 (inactive); in test [3] it was -0.593 (inactive); in test [4] it was -0.0319 (inactive).
Taken in the same sequence, the figures for `CCOC(=O)C[C@H]1[C@H](OC(=O)c2ccc(-c3ccccc3)cc2)[C@@H](NC(=O)c2ccccc2)c2cc(OCCCO)ccc2N1C(=O)c1ccccc1` were -1.21, -0.959 (inactive), -1.04 (inactive) and -0.361 (inactive).
On to `O=C(NCc1ccccc1)[C@@H]1c2ccccc2C(=O)N(Cc2ccccc2Cl)[C@H]1c1ccc(CO)cc1`, for which the z-score was 0.187 in test [1], -0.497 (inactive) in test [2], -0.0434 (inactive) in test [3] and 0.206 (inactive) in test [4].
Taken in the same sequence, the figures for `C=C(C(=O)CC[C@H](OC(C)=O)c1ccc(CO)o1)C(C)C` were -2.1, -2.79 (inactive), -0.17 (inactive) and -0.428 (inactive).
With `CCCC[C@@H](O)C1=C(C)C[C@H]2C(=O)N(C)C(=O)[C@H]2[C@H]1CO`, the z-score is -1.46 in test [1], -3.63 (inactive) in test [2], -0.425 (inactive) in test [3] and -0.185 (inactive) in test [4].
As for `CC(C)[Si](C#C[Si](C(C)C)(C(C)C)C(C)C)(O[C@H](C)c1cn([C@H](C)c2ccccc2)nn1)C(C)C`, the z-score in test [1] is -0.628; in test [2] it was -0.0303 (inactive); in test [3], -0.0899 (inactive); in test [4], 0.346 (inactive).
Regarding `COc1ccc([Si](C)(C)[C@@H]2[C@@H](CCn3cc([C@H](O)c4ccccc4)nn3)O[C@]3(C(=O)N(C)c4c(Br)cc(C)cc43)[C@H]2C)cc1`, the z-score is -1.22 in test [1], -3.19 (inactive) in test [2], -0.973 (inactive) in test [3] and -0.208 (inactive) in test [4].
Taken in the same sequence, the figures for `C=CC[C@]1(C(=O)N(C)C)N=C(c2ccc(OCCCO)cc2)O[C@H]1c1ccccc1CN=[N+]=[N-]` were -2.49, -4.33 (inactive), -0.0783 (inactive) and 0.347 (inactive).
As to `CC(C)C[C@@H]1NC(=O)[C@@H]2C[C@H](C(=O)NCCCCCNC(=O)CS)[C@H](c3cccc(OCCO)c3)N2C1=O`, the z-score is -0.37 in test [1], -2.89 (inactive) in test [2], 0.611 (inactive) in test [3] and 0.419 (inactive) in test [4].
Taken in the same sequence, the figures for `NCCCCCCNC(=O)[C@@H]1C[C@@H]2C(=O)N[C@@H](Cc3ccccc3)C(=O)N2[C@@H]1c1ccc(O)cc1` were -0.18, -1.74 (inactive), 1 (inactive) and 0.982 (inactive).
In the case of `COCCOC(=O)N1C(=O)[C@@]2(c3cc(C#CCNC(N)=O)ccc31)[C@H](C(=O)NC[C@H](O)c1ccccc1)[C@H]1C(=O)O[C@H](c3ccccc3)[C@H](c3ccccc3)N1[C@@H]2c1ccc(O)cc1`, the z-score was 0.418 in test [1], -2.4 (inactive) in test [2], -0.134 (inactive) in test [3] and -0.595 (inactive) in test [4].
Taken in the same sequence, the figures for `COc1ccc(C(=O)Nc2cccc(CN3C(=O)[C@@]4(O[C@@H](CCO)[C@H]([Si](C)(C)c5ccc(OC)cc5)[C@H]4C)c4ccccc43)c2)cc1` were -2.7, -2.09 (inactive), -1.08 (inactive) and -0.215 (inactive).
As to `C=CCN1C(=O)[C@@]2(O[C@@H](CCO)[C@H]([Si](C)(C)c3ccc(OC)cc3)[C@H]2C)c2cc(N3C(=O)c4cccc5cccc3c45)ccc21`, the z-score in test [1] was -2.57; in test [2], -2.8 (inactive); in test [3] it was -1.22 (inactive); in test [4], -0.751 (inactive).
Regarding `COc1ccc(C#Cc2ccc3c(c2)[C@]2(C(=O)N3)[C@H](c3ccc(O)cc3)N3[C@H](c4ccccc4)[C@H](c4ccccc4)OC(=O)[C@H]3[C@@H]2C(N)=O)cc1`, the z-score in test [1] was -1.17; in test [2] it was -0.123 (inactive); in test [3] it was 0.186 (inactive); in test [4], 0.381 (inactive).
With `COc1ccc([Si](C)(C)[C@@H]2[C@@H](CC(=O)N3CCC[C@H]3CO)O[C@]3(C(=O)N(Cc4ccc(N5CCC5=O)cc4)c4ccccc43)[C@H]2C)cc1`, the z-score is -0.0482 in test [1], -2.83 (inactive) in test [2], -0.245 (inactive) in test [3] and 0.476 (inactive) in test [4].
As to `C=C(/C(=C/C[C@H](OC(=O)c1ccncc1)c1cccc(OCCO)c1)c1cc(C(=O)OC)ccc1OC)C(C)C`, the z-score in test [1] is -2.77; in test [2], -2.91 (inactive); in test [3] it was -1.09 (inactive); in test [4] it was -1.36 (inactive).
Take `[N-]=[N+]=NCc1ccccc1C[C@]1(C(=O)NCc2ccccc2)N=C(c2ccc(OCCCO)cc2)O[C@H]1c1ccccc1`: the z-score is -2.32 in test [1], 1.43 (inactive) in test [2], -0.901 (inactive) in test [3] and -0.877 (inactive) in test [4].
Taken in the same sequence, the figures for `O=C(NC1CC1)[C@@H]1c2ccccc2C(=O)N(Cc2ccccc2C(F)(F)F)[C@H]1c1ccc(CO)cc1` were -0.358, -1.7 (inactive), -0.14 (inactive) and 0.177 (inactive).
Taken in the same sequence, the figures for `C=CCC1(CC=C)C[C@H]2CO[C@H](c3ccc(OC)cc3)N2C1=O` were -0.682, -0.41 (inactive), -0.063 (inactive) and 0.989 (inactive).
Taken in the same sequence, the figures for `C=CCC(OC(C)=O)[C@@H]1[C@@H](N(Cc2cccc3ccccc23)C(=O)c2cccc3ccccc23)c2cc(OCCCO)ccc2N1C(=O)Cc1ccc(OC)cc1` (stereo not given in full) were -2.48, -1.57 (inactive), -0.0578 (inactive) and 0.507 (inactive).
Regarding `COC(=O)c1c(CC[C@@H](CO)NC(=O)Nc2ccc(OC)cc2)oc(C(=O)Cc2ccccc2)c1C(=O)OC`, the z-score is -0.83 in test [1], -4.5 (inactive) in test [2], 0.0211 (inactive) in test [3] and 0.406 (inactive) in test [4].
As for `[N-]=[N+]=NCc1ccccc1C[C@@]1(C(=O)O)N=C(c2ccc(OCCCO)cc2)O[C@@H]1c1ccccc1`, the z-score in test [1] was -0.455; in test [2], -5.05 (inactive); in test [3] it was 0.0912 (inactive); in test [4], 0.429 (inactive).
Taken in the same sequence, the figures for `C=C(CCCC)/C(=C/C[C@@H](OC(=O)c1ccncc1)c1ccc(OCCO)cc1)c1cnc2ccccc2c1` were -2.84, -2.35 (inactive), -0.191 (inactive) and -0.181 (inactive).
Taken in the same sequence, the figures for `COCCOC(=O)N1C(=O)[C@@]2(c3cc(C#CCNC(N)=O)ccc31)[C@H](c1ccccc1OCCO)N1[C@H](c3ccccc3)[C@H](c3ccccc3)OC(=O)[C@H]1[C@@H]2C(=O)Nc1nc2ccccc2s1` were -1.89, 1.57 (inactive), -0.298 (inactive) and -0.154 (inactive).
As to `CC(C)C[C@@H]1NC(=O)[C@H]2C[C@@H](C(=O)NCCCC[N+](C)(C)C)[C@@H](c3cccc(OCCO)c3)N2C1=O`, the z-score in test [1] was 1; in test [2], -2.24 (inactive); in test [3] it was 0.656 (inactive); in test [4], 0.824 (inactive).
Taken in the same sequence, the figures for `NCCCCCNC(=O)[C@H]1C[C@H]2C(=O)NCC(=O)N2[C@H]1c1ccc(O)cc1` were -0.223, -0.587 (inactive), 0.637 (inactive) and 0.791 (inactive).
Consider `C/C=C/[C@@H](CCn1cc(CCO[Si](C(C)C)(C(C)C)C(C)C)nn1)[Si](C)(C)c1ccc(OC)cc1`, for which the z-score was -0.84 in test [1], -5.56 (inactive) in test [2], -0.233 (inactive) in test [3] and 0.122 (inactive) in test [4].
Taken in the same sequence, the figures for `COc1ccc([Si](C)(C)[C@H]2[C@H](CC(=O)N(CCO)Cc3ccccc3)O[C@@]3(C(=O)N(Cc4cccc(N5C(=O)COc6ccccc65)c4)c4ccccc43)[C@@H]2C)cc1` were -2.28, -1.15 (inactive), -0.567 (inactive) and 0.722 (inactive).
For the compound `CC(C)[C@@H](C(=O)O)n1cc(-c2ccccn2)nn1`, the z-score in test [1] was -0.461; in test [2], -1.37 (inactive); in test [3] it was -0.0368 (inactive); in test [4], -0.0613 (inactive).
Taken in the same sequence, the figures for `C[N+](C)(C)CCCC[C@@H]1NC(=O)[C@@H]2C[C@H](C(=O)NCCCCCNC(=O)CS)[C@H](c3ccc(O)cc3)N2C1=O` were -0.34, -1.22 (inactive), -0.536 (inactive) and -0.272 (inactive).
In the case of `C=CCNC(=O)[C@@H]1[C@H]2C(=O)O[C@H](c3ccccc3)[C@H](c3ccccc3)N2[C@H](c2ccc(O)cc2)[C@@]12C(=O)Nc1ccc(C#Cc3ccc(OC)cc3)cc12`, the z-score is -0.107 in test [1], 0.296 (inactive) in test [2], -0.357 (inactive) in test [3] and -0.426 (inactive) in test [4].
